# Experimental data as given in PubChem BioAssay.
# Values without a mark were called inactive. Calls of active or inactive are those of the source.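 Rule for the calls: active = inhibition above the hit cutoff set in the earlier primary screen (cut at about 27% in these data); inactive = the rest.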
# Molecular target: Protein phosphatase methylesterase 1 (Homo sapiens) (UniProt Q9Y570)
# Experiment: human PME-1 methylesterase inhibition confirmation – biochemical, fluorescence polarization, FP-Rh probe, triplicate (AID 2171);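 note: 0% = enzyme with DMSO and 100% = wells lacking PME-1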
# Details: recombinant PME-1, FP-Rh probe fluorescence polarization; at 5.9 µM; stronger effect = higher value
# Protein phosphatase methylesterase 1 (Homo sapiens), sequence (Q9Y570 whole entry, looked up): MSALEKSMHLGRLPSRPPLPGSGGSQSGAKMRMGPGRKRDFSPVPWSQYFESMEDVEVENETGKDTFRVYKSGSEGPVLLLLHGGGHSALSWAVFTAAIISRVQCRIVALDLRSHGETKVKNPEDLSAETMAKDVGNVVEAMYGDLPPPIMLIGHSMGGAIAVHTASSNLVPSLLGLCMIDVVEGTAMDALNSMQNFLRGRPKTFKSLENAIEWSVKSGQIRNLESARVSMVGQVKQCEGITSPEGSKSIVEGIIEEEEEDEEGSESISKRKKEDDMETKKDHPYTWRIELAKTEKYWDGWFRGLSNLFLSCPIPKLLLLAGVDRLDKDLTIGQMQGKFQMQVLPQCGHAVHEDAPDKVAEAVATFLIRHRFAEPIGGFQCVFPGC
row,SMILES,inhibition
1,COc1cc(/C=C2\CCC/C(=C\c3ccc(O)c(OC)c3)C2=O)ccc1O,39.5% (active)
2,CCOC(=O)Cc1csc(NC(=O)c2sc3nc4c(C)cc(C)cc4cc3c2N)n1,23.4%
3,COc1ccc2ccc3c(c2c1)N=C[C@]1(O3)N(C)c2ccccc2C1(C)C,5.96%
4,Cc1ccc(C(=O)COC(=O)c2cccc(NC(=O)c3ccc([N+](=O)[O-])cc3[N+](=O)[O-])c2)cc1,-3.98%
5,N=C1CCC(=N)c2c1c(O)c1ccccc1c2O,21.1%
6,CC(=O)Oc1c(I)cc(I)cc1C(=O)Nc1ccc(Cl)cc1,66.8% (active)
7,COc1ccc(/C=N/NC(=O)c2cc3c(OC)ccc(OC)c3[nH]2)cc1O,37.8% (active)
8,COC(=O)c1ccccc1C(=O)c1ccc2c(c1)NC(=O)CO2,7.04%
9,O=C(N=Nc1c(O)[nH]c2ccccc12)c1cccs1,42.6% (active)
10,Nc1c(C(=O)Nc2ccc(Br)cc2)sc2nc(-c3ccco3)ccc12,34.4% (active)
11,CC1(C)CC(=O)C2=C(C1)N1C(=C(C#N)C2c2ccc(Cl)cc2)N=C(N)c2ccccc21 (stereo not given),44% (active)
12,C/C(=N\NC(=O)c1ccc(N/N=C(\C)c2ccc(O)cc2)cc1)c1ccc(O)cc1,43.4% (active)
13,N#CCC(=O)Nc1ccc(C(=O)OCC(=O)Nc2ccccc2Sc2ccccc2)cc1,-19%
14,CCOC(=O)c1c(C)[nH]c(C)c1S(=O)(=O)N(C)CC(=O)Nc1cc(C)ccc1OC,24.4%
15,CC(=O)NC(c1cccs1)c1cc([N+](=O)[O-])c2cccnc2c1O (stereo not given),12%
16,Oc1ccc(Br)cc1-c1nc2cnccn2c1NC1CCCC1,21.4%
17,O=C(COC(=O)c1cccc2c1C(=O)c1ccccc1C2=O)NC1CCCCC1,56.5% (active)
18,COc1cc(/C=N/Nc2nc3ccccc3s2)cc([N+](=O)[O-])c1O,72.5% (active)
19,Cc1ccc(NCC(O)C(O)C(O)CO)c(N=Nc2ccccc2)c1C (stereo not given),50.7% (active)
20,COc1ccccc1NC(=O)CCC(=O)Nc1nnc(C(F)(F)F)s1,4.64%

row,SMILES,inhibition
1,O=C(Nc1ccc(N2CCOCC2)cc1)Nc1ccc(Cl)c(Cl)c1,21.4%
2,Cc1nn(-c2ccccc2)c2ncc(C(=O)c3cc(Cl)ccc3O)cc12,-5.34%
3,Nc1c(N2CCCC2)cc(Cl)c2nonc12,18.8%
4,CC(C)Oc1ccc(CCC(=O)N/N=C/c2ccc3c(c2)OCO3)cc1,4.01%
5,O=C(N/N=C/c1ccc(O)c(O)c1)c1ccc(CSc2cccc3cccnc23)cc1,-3.59%
6,Cc1cc(Nc2ccc(O)cc2)ccc1N,17.6%
7,CSc1ccc(C2Nc3cccc4cccc(c34)N2)cc1,36.5% (active)
8,CCCCn1c(NC(=O)c2ccccc2Cl)c(C#N)c2nc3ccccc3nc21,19.9%
9,CCn1c(CSc2nnc(-c3cccnc3)n2-c2ccccc2C)nc2cc(C(=O)O)ccc21,82% (active)
10,COc1ccc(/C=N\NC(=O)c2cc(O)c(O)c(O)c2)cc1COc1ccc(C(=O)OCC(C)C)cc1,-24.1%
11,O=C(N/N=C/c1c(O)ccc2ccccc12)Nc1ccccc1,35.5% (active)
12,COc1ccc(N=Nc2nc(-c3ccccc3)c(-c3ccccc3)[nH]2)cc1,10.8%
13,Cc1cc2c(N)cccc2nn1,7.9%
14,CCCN(CCC)CCCNC(=O)c1cn(CC)c2ccc(S(=O)(=O)N(C)C3CCCCC3)cc2c1=O,50.9% (active)
15,Cc1ccc(S(=O)(=O)Oc2cccc(/C=N/Nc3ccc(C(=O)O)cc3)c2)cc1,94% (active)
16,Cc1ccc2nc(/C(C#N)=C/c3ccc(O)c(O)c3)[nH]c2c1,17.9%
17,Cc1ccc2[nH]c3c(N4CCc5ccccc5C4)ncnc3c2c1,30.5% (active)
18,O=C(NCCc1ccccc1)c1ccc2nc(-c3ccco3)c(-c3ccco3)nc2c1,15.6%
19,Cc1ccc(-n2[nH]c(C)c(/C=N/Nc3ccc([N+](=O)[O-])cc3[N+](=O)[O-])c2=O)cc1C,33.5% (active)
20,Cc1ccc(C)c(NC(=O)COC(=O)c2cc3ccccc3oc2=O)c1,22.3%
